Records with an inconclusive call do not appear. Active and inactive are the calls of the source. Unless noted, calls come from the whole dose curve; as a rule, active = well fitted curve in the direction sought with a large enough effect; inconclusive = small, poorly fitted or top-dose-only effect, or another doubt; inactive = no such curve, though single readings can be large; an effect the other way counts as inactive or inconclusive.
How the values were obtained:
[1] = target: Rap guanine nucleotide exchange factor 3 (Homo sapiens) (UniProt O95398); assay: Confirmatory qHTS for antagonist of cAMP-regulated guanine nucleotide exchange factor 3 (EPAC1) (AID 1645880); settings: EPAC1 Rap1B-BODIPY-GDP exchange, fluorescence; activity, negative = inhibition: at 115 µM (top of the series); note: nearly all actives have a fitted effect of over 55% in size; note: potency is the fitted concentration of half-maximal effect;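 for activity, negative = inhibition: plate controls were DMSO only for no effect and full effect of the ATA control for full effect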
Chain of Rap guanine nucleotide exchange factor 3 (Homo sapiens) (O95398 whole entry, looked up): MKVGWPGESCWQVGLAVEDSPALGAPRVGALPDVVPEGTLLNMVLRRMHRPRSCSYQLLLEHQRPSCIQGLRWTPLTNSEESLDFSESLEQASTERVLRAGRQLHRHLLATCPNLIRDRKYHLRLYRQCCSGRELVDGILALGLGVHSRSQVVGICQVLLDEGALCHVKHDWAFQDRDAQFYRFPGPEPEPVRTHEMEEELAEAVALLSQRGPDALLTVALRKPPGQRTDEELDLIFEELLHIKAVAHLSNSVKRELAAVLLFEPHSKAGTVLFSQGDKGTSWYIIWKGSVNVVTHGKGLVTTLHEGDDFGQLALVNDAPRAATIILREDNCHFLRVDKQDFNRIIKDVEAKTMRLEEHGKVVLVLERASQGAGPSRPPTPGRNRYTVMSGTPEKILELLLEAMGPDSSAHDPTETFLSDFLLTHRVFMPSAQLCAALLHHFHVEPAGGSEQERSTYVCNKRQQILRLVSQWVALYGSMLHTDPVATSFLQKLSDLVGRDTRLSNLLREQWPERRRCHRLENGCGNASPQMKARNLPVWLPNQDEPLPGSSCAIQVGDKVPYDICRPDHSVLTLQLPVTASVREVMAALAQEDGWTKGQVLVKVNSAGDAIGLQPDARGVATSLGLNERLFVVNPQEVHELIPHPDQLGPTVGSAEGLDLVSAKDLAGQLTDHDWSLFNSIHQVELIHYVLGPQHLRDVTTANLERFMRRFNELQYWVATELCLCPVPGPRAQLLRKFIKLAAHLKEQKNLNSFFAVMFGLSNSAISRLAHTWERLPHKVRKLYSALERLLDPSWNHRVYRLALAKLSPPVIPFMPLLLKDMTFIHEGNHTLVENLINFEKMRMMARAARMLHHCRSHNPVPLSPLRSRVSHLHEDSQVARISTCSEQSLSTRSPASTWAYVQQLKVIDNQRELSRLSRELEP
In short: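 Nucleotide exchange uses 100 nM EPAC1, 250 nM RAP1B-BODIPY-GDP and 50 uM GDP, with compounds in a concentration-titration series. After 5 min at room temperature, fluorescence (480 nm ex/540 nm em) is read every 5 min for 30 min. Data are normalized to control ATA and DMSO.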

[2] = target: Rap guanine nucleotide exchange factor 3 (Homo sapiens) (UniProt O95398); assay: Confirmatory qHTS for agonist of cAMP-regulated guanine nucleotide exchange factor 3 (EPAC1) (AID 1645881); note: nearly all actives have a fitted effect of over 75% in size; note: potency is the fitted concentration of half-maximal effect;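 for activation: EPAC1 catalysed release of BODIPY-GDP from Rap1B seen as fluorescence loss; 100% = effect of cAMP agonist control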
[3] = target: Rap guanine nucleotide exchange factor 4 (Homo sapiens) (UniProt Q8WZA2); assay: Confirmatory qHTS for agonist of cAMP-regulated guanine nucleotide exchange factor 4 (EPAC2) (AID 1645884);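 note: nucleotide exchange releases bodipy-GDP from Rap1 and this lowers its fluorescence; nearly all actives have a fitted effect of over 65% in size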; note: potency is the fitted concentration of half-maximal effect; for activation: % is set by controls: 0 for no effect and ±100 for the full control effect
Chain of Rap guanine nucleotide exchange factor 4 (Homo sapiens) (Q8WZA2 whole entry, looked up): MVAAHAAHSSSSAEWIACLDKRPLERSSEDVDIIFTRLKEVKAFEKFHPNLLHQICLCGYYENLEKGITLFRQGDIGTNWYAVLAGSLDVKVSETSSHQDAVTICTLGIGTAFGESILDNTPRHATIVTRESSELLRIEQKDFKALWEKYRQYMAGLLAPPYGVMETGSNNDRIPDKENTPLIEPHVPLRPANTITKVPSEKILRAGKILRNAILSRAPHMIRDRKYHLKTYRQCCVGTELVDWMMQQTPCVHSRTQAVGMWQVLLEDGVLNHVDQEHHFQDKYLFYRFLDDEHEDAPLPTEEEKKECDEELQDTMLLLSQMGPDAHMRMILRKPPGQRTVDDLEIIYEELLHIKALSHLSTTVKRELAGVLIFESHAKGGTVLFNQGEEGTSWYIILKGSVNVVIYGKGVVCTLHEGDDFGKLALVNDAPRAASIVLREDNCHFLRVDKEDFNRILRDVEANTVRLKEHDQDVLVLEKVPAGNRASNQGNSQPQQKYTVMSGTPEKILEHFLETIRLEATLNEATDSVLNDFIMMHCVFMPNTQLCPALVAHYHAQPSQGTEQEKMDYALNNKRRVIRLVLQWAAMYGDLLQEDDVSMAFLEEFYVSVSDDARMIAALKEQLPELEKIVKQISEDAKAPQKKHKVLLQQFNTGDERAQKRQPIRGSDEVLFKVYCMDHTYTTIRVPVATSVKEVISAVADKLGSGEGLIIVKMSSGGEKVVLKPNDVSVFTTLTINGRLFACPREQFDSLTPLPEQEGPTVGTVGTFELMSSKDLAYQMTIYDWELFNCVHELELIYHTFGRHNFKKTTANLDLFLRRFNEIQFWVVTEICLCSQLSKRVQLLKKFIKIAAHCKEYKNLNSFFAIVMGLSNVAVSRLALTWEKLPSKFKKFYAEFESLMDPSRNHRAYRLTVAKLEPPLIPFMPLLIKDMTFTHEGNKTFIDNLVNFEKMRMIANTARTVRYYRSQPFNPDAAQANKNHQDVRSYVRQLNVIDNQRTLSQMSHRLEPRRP

[4] = target: Rap guanine nucleotide exchange factor 3 (Homo sapiens) (UniProt O95398); assay: Counterscreen qHTS for antagonist of cAMP-regulated guanine nucleotide exchange factor 3 (EPAC1) (AID 1645888);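 note: fluorescence loss as bound BODIPY-GDP is released from Rap1B; % of control where 0% means no effect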
In short: (§1)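 Rap1B-BODIPY-GDP 250 nM + GDP 50 uM; cpds 7-pt, final 9.74 nM–152 uM (activator mode) or from 7.32 nM upwards (inhibitor mode); RT; FI 480/540 nm at 5 and 30 min, then ± cAMP, reread.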

[5] = target: Rap guanine nucleotide exchange factor 3 (Homo sapiens) (UniProt O95398); assay: Counterscreen qHTS for agonist of cAMP-regulated guanine nucleotide exchange factor 3 (EPAC1) (AID 1645889); note: nearly all actives have a fitted effect of over 40% in size; note: potency is the fitted concentration of half-maximal effect; for activation: % of control where 0% means no effect
In short: as §1

[6] = AP1 Signaling Pathway (AID 357; active = well fitted curve in either direction with a large enough effect, not every such curve was filed as active;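 note: ME-180 reporter cells stimulated with EGF at its EC50 level; % is set by controls: 0 for no effect and ±100 for the full control effect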); settings: ME-180 AP-1-bla reporter, EGF-induced, beta-lactamase ratio, 5 h; at 7.69 µM (top of the series) unless noted
In short: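 A ratiometric CCF4 readout (405 nm excitation; 460 and 530 nm emission) quantified AP-1-driven beta-lactamase in ME-180 cells after 5 h with compound and EC50 EGF; AC50 values were derived for activators and inhibitors.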

[7] = NFAT Signaling Pathway (AID 444; active = well fitted curve in either direction with a large enough effect, not every such curve was filed as active;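 note: carbachol stimulus at about its EC50 of 1 µM final; % is set by controls: 0 for no effect and ±100 for the full control effect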); settings: Jurkat NFAT-bla M1, carbachol, beta-lactamase ratio, 5 h; at 7.69 µM (top of the series) unless noted
In short: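 Read-out: CCF4 FRET ratio (460 nm/530 nm) after 1 h RT dye loading, used for %activity and AC50 from titration series. Cells: Jurkat NFAT-β-lactamase/M1 line, treated with compound plus 1 uM carbachol for 5 h, 37 °C.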

[8] = Stat Signaling Pathway (AID 446; active = well fitted curve in either direction with a large enough effect, not every such curve was filed as active;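 note: ME-180 cervical cancer cells given 40 pM IL-6 alongside compound; SIE-controlled beta-lactamase reporter measured as 460/530 nm FRET emission ratio; % is set by controls: 0 for no effect and ±100 for the full control effect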)
In short: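 ME-180 SIE-bla cells; overnight plating; cpd + IL-6 40 pM, 5 h, 37 C; LiveBLAzer 2.5 h RT; 460/530 nm emission ratio. Normalized to 300 pM IL-6 and 125 nM JAK inhibitor controls.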

[9] = target: Glucocorticoid receptor (Homo sapiens) (UniProt P04150); assay: GR-GFP Redistribution (AID 450;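 active = compounds whose dose series gives a full or clear partial fitted curve of increased nuclear translocation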; note: potency is the fitted concentration of half-maximal effect); settings: U2OS GR-GFP nuclear translocation, laser cytometry, 2 h
Chain of Glucocorticoid receptor (Homo sapiens) (P04150 whole entry, looked up): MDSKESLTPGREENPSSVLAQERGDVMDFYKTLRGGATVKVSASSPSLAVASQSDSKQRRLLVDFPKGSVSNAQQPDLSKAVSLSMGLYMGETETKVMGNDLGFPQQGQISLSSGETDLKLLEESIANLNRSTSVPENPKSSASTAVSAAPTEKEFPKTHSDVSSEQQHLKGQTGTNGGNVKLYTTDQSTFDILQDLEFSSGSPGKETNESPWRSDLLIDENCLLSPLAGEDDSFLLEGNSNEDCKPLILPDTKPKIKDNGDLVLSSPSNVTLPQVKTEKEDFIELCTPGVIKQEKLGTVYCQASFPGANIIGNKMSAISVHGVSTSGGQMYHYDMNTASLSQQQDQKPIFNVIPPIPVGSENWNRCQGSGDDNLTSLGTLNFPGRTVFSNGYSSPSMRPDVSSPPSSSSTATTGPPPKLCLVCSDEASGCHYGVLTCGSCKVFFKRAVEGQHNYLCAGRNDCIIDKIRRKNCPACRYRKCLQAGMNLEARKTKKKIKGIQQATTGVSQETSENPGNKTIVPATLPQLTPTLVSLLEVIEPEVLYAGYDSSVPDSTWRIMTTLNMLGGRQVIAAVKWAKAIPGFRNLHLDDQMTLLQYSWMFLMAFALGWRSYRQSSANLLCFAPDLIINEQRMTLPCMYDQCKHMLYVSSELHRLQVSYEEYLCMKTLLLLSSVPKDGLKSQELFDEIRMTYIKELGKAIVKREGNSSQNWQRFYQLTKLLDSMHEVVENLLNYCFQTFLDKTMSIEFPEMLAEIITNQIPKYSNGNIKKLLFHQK

CCOc1ccc(C(=O)Nc2c(C(=O)Nc3ccccc3F)oc3ccccc23)cc1OCC
inactive: Potency [1] | Potency [2] | Potency [3] | Potency [4] | Potency [5]

COc1ccccc1CN(C(=O)CNC(=O)c1ccco1)C(C(=O)NCC1CCCO1)c1ccc(OC)c(OC)c1 (stereo unspecified)
inactive: Potency [1] | Potency [2] | Potency [3] | Potency [4] | Potency [5]

CN(C)c1ccc(/C=C(\C#N)c2ccccn2)cc1
inactive: Potency [1] | Potency [2] | Potency [3] | Potency [4] | Potency [5]

Cc1cc(C)c(S(=O)(=O)c2ccccc2C)c(SCC(C)C)n1
inactive: Potency [1] | Potency [2] | activation [3] 10.6% [at 17.1 µM, percent relative to cAMP agonist control] | activity change, negative = inhibition [4] -9.64% [at 30.8 µM] | activation [5] -2.44% [at 30.8 µM]

COc1ccc(OC)c(NC2c3ccccc3C(=O)N2c2cccnc2)c1 (stereo unspecified)
inactive: Potency [1] | Potency [2] | Potency [3] | Potency [4] | Potency [5]

COCCN(CCOC)Cc1cc(=O)oc2cc(C)c(Cl)cc12
inactive: Potency [1] | Potency [2] | Potency [3] | Potency [4] | Potency [5]

CN(C)c1ccccc1-c1cc(NC=O)c2ncc(-c3cccc(C(F)(F)F)c3)n2c1
active: Potency [1] 47.8 µM
inactive: Potency [2] | Potency [3] | Potency [4] | Potency [5]

CNc1nc(C)cc(C)c1S(=O)(=O)c1ccc(C)cc1
inactive: Potency [1] | Potency [2] | activation [3] 6.77% [at 17.1 µM, percent relative to cAMP agonist control] | activity change, negative = inhibition [4] -11.2% [at 30.8 µM] | activation [5] 14.5% [at 30.8 µM]

O=C(N/N=C/c1ccccc1O)c1ccc2c(c1)OCO2
inactive: Potency [1] | Potency [2] | Potency [3] | Potency [4] | Potency [5]

CCOC(=O)C1=C(N)c2ccccc2CC1C1CCCC1 (stereo unspecified)
inactive: Potency [1] | Potency [2] | Potency [3] | Potency [4] | Potency [5]

O=C1C=CC(=O)c2c(O)c(N3CCN(CCO)CC3)c(Cl)c(O)c21
active: Potency [1] 37.9 µM
inactive: Potency [2] | Potency [3] | Potency [4] | Potency [5]

Cc1ccc(S(=O)(=O)NN2C(=O)/C(=C/c3cccc(F)c3)SC2=S)cc1
inactive: Potency [2] | Potency [3] | Potency [4] | Potency [5]
active: Potency [1] 23.9 µM

O=C1c2ccccc2C(Nc2cccnc2)N1Cc1ccccc1Cl (stereo unspecified)
inactive: Potency [1] | Potency [2] | Potency [3] | Potency [4] | Potency [5]

CCOC(=O)c1cc2c(ccn2C)n1Cc1ccccc1Cl
inactive: Potency [1] | Potency [2] | Potency [3] | Potency [4] | Potency [5]

CC(C)c1ccc(OCC(=O)Nc2cccc(C(=O)Nc3ccccc3C(=O)O)c2)cc1
inactive: Potency [2] | Potency [3] | Potency [4] | Potency [5]
active: Potency [1] 75.7 µM

CCC1SC2=NC(C)=C(C(=O)OC)C(c3cccs3)N2C1=O (stereo unspecified)
inactive: Potency [1] | Potency [2] | activation [3] -2.13% [at 17.1 µM, percent relative to cAMP agonist control] | activity change, negative = inhibition [4] -9.77% [at 30.8 µM] | activation [5] 5.87% [at 30.8 µM]

C#CCOc1nc(C)cc(C)c1S(=O)(=O)c1ccccc1C
inactive: Potency [1] | Potency [2] | activation [3] -13.7% [at 17.1 µM, percent relative to cAMP agonist control] | activity change, negative = inhibition [4] -7.83% [at 30.8 µM] | activation [5] -3.33% [at 30.8 µM]

COc1cc2c(cc1OC)C(COc1ccc(F)cc1)N(C(C)=O)CC2 (stereo unspecified)
inactive: Potency [1] | Potency [2] | Potency [3] | Potency [4] | Potency [5]

O=[N+]([O-])c1ccc2nc(NS(=O)(=O)c3ccc(F)cc3)sc2c1
active: Potency [1] 42.6 µM
inactive: Potency [2] | Potency [3] | Potency [4] | Potency [5]

COc1ccc(S(=O)(=O)Nc2cccc(C)c2C)c2cccnc12
inactive: Potency [1] | Potency [2] | Potency [3] | Potency [4] | Potency [5]

CC1=C(C(=O)OCc2ccccc2)C(c2ccc(Cl)cc2Cl)NC(=O)N1CCCCCC(=O)O (stereo unspecified)
active: Potency [1] 75.7 µM
inactive: Potency [2] | Potency [3] | Potency [4] | Potency [5]

CCOc1ccc(Br)cc1S(=O)(=O)Nc1ccc(S(=O)(=O)Nc2cc(C)on2)cc1
inactive: Potency [2] | Potency [3] | Potency [4] | Potency [5]
active: Potency [1] 19 µM

O=C1C=C(c2ccccc2Oc2ccccc2)C[C@@H](c2ccc(F)cc2)C1
inactive: Potency [1] | Potency [2] | Potency [3] | Potency [4] | Potency [5]

O=C1c2cccc3c(N4CCCCC4)ccc(c23)C(=O)N1c1cccc(O)c1
active: Potency [2] 100 µM | Potency [3] 112 µM | Potency [5] 50.1 µM
inactive: Potency [1] | Potency [4]

CC1CCN(c2oc(-c3ccccc3F)nc2C#N)CC1
inactive: Potency [1] | Potency [2] | Potency [3] | Potency [4] | Potency [5]

O=C1C=C(c2ccccc2)C(c2ccccc2)C1 (stereo unspecified)
inactive: Potency [1] | Potency [2] | Potency [3] | Potency [5]

O=C(O)/C(CC(=O)c1ccc(Cl)cc1)=N/Nc1ccc([N+](=O)[O-])cc1[N+](=O)[O-]
inactive: Potency [2] | Potency [3] | Potency [5]
active: Potency [1] 75.7 µM

CCC(NC(=O)Nc1ncccc1C)(C(F)(F)F)C(F)(F)F
inactive: activity change, negative = inhibition [6] 11.9% [at 17.2 µM] | activity change, negative = inhibition [7] -12% [at 17.2 µM] | outcome [8] | Potency [9] > 20.6 µM | Potency [1] | Potency [2] | Potency [3] | Potency [4] | Potency [5]

O=C(NCc1ccc(F)cc1)c1cccc2c1C(=O)c1ccc(N3CCOCC3)cc1S2(=O)=O
active: Potency [2] 56.2 µM | Potency [3] 89.1 µM | Potency [5] 56.2 µM
inactive: Potency [1]

Reference: PubChem BioAssay (NCATS)
